The values below come from PubChem BioAssay AID602244 (Sanford-Burnham Center for Chemical Genomics, 2012).

Hit rate of the full screen: of about 360,000 compounds, about 1,300 (0.36%) were called active. The sample as a whole holds a higher share of actives than the screen did. Unmarked numbers belong to inactive results. No stated cut-off is given here; in the data, active means inhibition above about 34% (passing the limit was not always enough); inactive means the rest.

C-X-C chemokine receptor type 6 (Homo sapiens), sequence (O00574 whole entry, looked up): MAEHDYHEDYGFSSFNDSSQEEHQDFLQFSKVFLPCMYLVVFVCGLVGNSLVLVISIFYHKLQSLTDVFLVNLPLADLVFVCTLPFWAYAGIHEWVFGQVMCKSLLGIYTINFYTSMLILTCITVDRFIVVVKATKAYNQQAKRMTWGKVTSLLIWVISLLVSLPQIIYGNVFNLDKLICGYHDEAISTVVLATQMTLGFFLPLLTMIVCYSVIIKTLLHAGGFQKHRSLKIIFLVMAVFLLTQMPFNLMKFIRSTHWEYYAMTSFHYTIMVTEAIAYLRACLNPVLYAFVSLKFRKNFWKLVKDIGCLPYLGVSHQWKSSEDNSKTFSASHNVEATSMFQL

The assay addresses C-X-C chemokine receptor type 6 (Homo sapiens) (UniProt O00574). The assay can be described thus: CXCR6 receptor inhibitors, primary screen, cell-based, beta-arrestin, luminescence, CHO-K1 PathHunter, 1536-well (AID 602244).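 Further: antagonist mode with CXCL16 agonist at 10 nM final; 0% = 10 nM CXCL16 with DMSO and 100% = unstimulated wells without agonist.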 Particulars: at 20 µM, hits give high values.
With `CC(=O)Oc1ccc(Cn2c(C)c(C(=O)NCc3ccc(C#N)cc3)sc2=O)cc1`, the inhibition was 3.1%. In the case of `COC(=O)/C=C\C(=O)Nc1cccc([N+](=O)[O-])c1` it was 74.8% (active); in that of `Cc1ccc(C(=O)NC2CCN(C(=O)Nc3ccc(F)cc3)CC2)cc1`, -6%; in that of `O=C(NNC(=S)NCCCN1CCOCC1)c1ccncc1`, 3.2%. Consider `CCCNC(=O)c1cnc(-c2ccccc2)nc1-c1ccccc1`, for which the inhibition was 12%. Next, `COc1ccccc1-c1cc(NC(C)=O)c2ncc(-c3ccc(F)cc3)n2c1`: 8.7%; `COc1ccc2c(c1)c(=Cc1ccc(N(C)C)cc1)c1cc(-c3ccccc3)[n+](C)n12`: 39.6% (active); `COc1ccc(NC(=O)c2oc3ccc(S(=O)(=O)N4CCOCC4)cc3c2C)cc1`: -0.9%.

On to `COCCN(C(=S)Nc1cccc(Cl)c1C)C(C)c1ccco1` (stereo not drawn), for which the inhibition was 3.3%.

Turning to `Cc1cc(C)c(C)c(S(=O)(=O)N[C@@H](C)C(=O)OC(C)C(=O)NC(N)=O)c1C` (stereo partly drawn), the inhibition was 7%.

In the case of `Cc1ccc(/C=N/NC(=O)C(NC(=O)c2ccccc2)c2n[nH]c(=O)c3ccccc23)cc1` (stereo not drawn), the inhibition was -2.3%. For `CCCc1cc(=O)oc2c(C)c(OC(C)C(=O)NCC(O)c3ccccc3)ccc12` (stereo not drawn), the inhibition was 2.9%. Turning to `O=C(C1CC(=O)N(c2ccc(F)cc2)C1)N1CCN(c2ccccc2)CC1` (stereo not drawn), the inhibition was 7%. As for `CCCNC(=O)C1(C)CCCN(C(=O)c2oc3ccccc3c2C)C1` (stereo not drawn), the inhibition was 6.5%. As for `CCCCN(CCCC)C(=O)CCS(=O)(=O)c1ccc2c(c1)n(C)c(=O)c(=O)n2C`, the inhibition was -7.5%. Next, `CCOC(=O)C1CCN(C(=O)c2oc3ccc(S(=O)(=O)N4CCCCCC4)cc3c2C)CC1`: -3.5%; `Cc1cc(C(=O)OCC(=O)Nc2ccccc2Cl)c(C)o1`: -6.7%. Regarding `COCCNc1nc(-c2ccccc2)nc2c1oc1ccccc12`, the inhibition is -2.7%. On to `CC(C)Cc1cc(C(=O)NCCc2ccccc2)no1`, for which the inhibition is 1.7%. As to `CCCCc1nc2ccccc2c(NC(=O)CN2CCN(C)CC2)c1CCC`, the inhibition is 2.4%.

On to `O=C(C1CC(=O)N(C2CCCCC2)C1)N1CCN(c2ccccc2)CC1` (stereo not drawn), for which the inhibition is 37% (active). In the case of `O=C(Cc1ccccc1)N1CCN(S(=O)(=O)c2ccc([N+](=O)[O-])cc2)CC1` it was -15.5%; in that of `COCCCNC(=S)NNC(=O)C(O)(c1ccccc1)c1ccccc1`, 14.6%; in that of `COc1ccc(CN2CCNC(=O)C2CC(=O)NCc2cn[nH]c2-c2ccccc2)c(F)c1` (stereo not drawn), -0.4%. As to `Cc1ccc(NC(=O)CN(C)C(=O)COC(=O)c2nccnc2N)cc1`, the inhibition is -1.8%. Next, `CC1=C/C(=N\OS(=O)(=O)c2ccccc2)C=CC1=O`: 62% (active).

In the case of `O=C(c1ccccc1)C(Cn1cncn1)C(Sc1ccccc1)c1ccccc1` (stereo not drawn), the inhibition was 5.2%. Next, `Cc1ccc(-c2ccnc3[nH]n(-c4ccccc4)c(=O)c23)cc1`: 12.9%; `N#Cc1c(NC(=O)c2ccc(N3CCOCC3)c([N+](=O)[O-])c2)sc2c1CCCC2`: 15.6%; `COc1cccc(CNC(=O)C2CCN(S(=O)(=O)c3cccc4cccnc34)CC2)c1`: -1.1%. Next, `CC(=O)c1ccc(S(=O)(=O)N(C)CCCC(=O)N(C)Cc2ccccc2F)cc1`: 0.4%; `O=C(NC1=CC(=O)c2ccccc2C1=O)c1ccccc1`: 71.6% (active).

As for `O=C(Cn1ncc2c3ccccc3n(Cc3ccccc3)c2c1=O)NCCCN1CCOCC1`, the inhibition is 8.7%. As to `CS(=O)(=O)c1ccc(Cl)c(NC(=O)COC(=O)c2cccc(S(=O)(=O)N3CCCC3)c2)c1`, the inhibition was 8.6%. In the case of `O=C(/C=C/Sc1ncn[nH]1)c1ccc(Cl)cc1` it was 17.1%; in that of `CC1CN(c2cc(=O)n(-c3cccc(Br)c3)c(=O)[nH]2)CC(C)O1` (stereo not drawn), -4.7%; in that of `O=C(CNC(=O)c1cccnc1)N/N=C/c1cc(Br)c(O)c(Br)c1`, 1.1%. Next, `O=C(C1CC(=O)N(C2CCCC2)C1)N1CCN(c2cccc(C(F)(F)F)c2)CC1` (stereo not drawn): -1.4%; `Cc1c(C(=O)NCCN(C)C)oc2ccc(S(=O)(=O)N3CCCC3)cc12`: 65.9% (active); `CC(=O)c1cc(NC(=O)c2ccccc2)c(=O)oc1/C=C/N(C)C`: 9.9%. For the compound `COC(=O)C1=C(C(=O)OC)[C@@H]2N(C)c3ccccc3[C@@]23C[C@@H](C(=O)OC)N(C(C)=O)C3=N1`, the inhibition was 0.7%.

As for `CC(NC(=O)Cn1cc(C(F)(F)F)cc(Cl)c1=O)c1ccccc1` (stereo not drawn), the inhibition is -4.9%.

For the compound `Nc1ccccc1SC(C[N+](=O)[O-])c1ccccc1` (stereo not drawn), the inhibition is 43.8% (active).

Regarding `Cc1ccc2c(c1)N(CC(=O)NCCc1ccc(Cl)cc1)C(=O)c1cccnc1O2`, the inhibition was -3.1%. On to `CC(=O)N1c2ccc(S(=O)(=O)N3CCCC(C(=O)Nc4cccc(F)c4)C3)cc2CC1C` (stereo not drawn), for which the inhibition was -11.7%. Next, `COc1cccc2sc(N(CCCN(C)C)C(=O)CCS(=O)(=O)c3ccccc3)nc12`: 44.2% (active); `CC(Oc1cccc(Cl)c1)C(=O)Nc1ccc(S(=O)(=O)Nc2ncccn2)cc1` (stereo not drawn): -1.1%; `O=C1NCC(c2ccccc2)(c2ccccc2)C(=O)N1`: 3.6%.

As to `CCOC(=O)N1CCC(N2Cc3cccc(C(=O)Nc4ccc(S(=O)(=O)N(CC)CC)cc4)c3C2=O)CC1`, the inhibition is -2.9%. In the case of `C/C(=N\NC(=O)Cc1ccc(Cl)cc1)c1ccccn1` it was 88.7% (active).

For the compound `COc1ccc(C(O)c2nc(-c3ccc(OC)nc3)cs2)cc1` (stereo not drawn), the inhibition is -1.3%. Next, `CCc1nc2c(OCCOc3ccccc3)cccn2c1N(C)C(=O)c1ccccc1F`: 4.8%. In the case of `CN(CC(=O)Nc1ccc(F)cc1)CC(=O)Nc1ccc(Cl)c(S(=O)(=O)N2CCOCC2)c1` it was -1%; in that of `O=C1C(Cl)=C(Oc2ccccc2)C(=O)c2ccccc21`, 104% (active).

Consider `O=C(OCC(=O)N1CCc2ccccc21)C1CCCN1S(=O)(=O)c1ccc(Cl)cc1` (stereo not drawn), for which the inhibition was -11.4%. Next, `O=C(Nc1ccc(S(=O)(=O)N2CCOCC2)cc1)C1CCN(S(=O)(=O)c2ccc(Cl)cc2)CC1`: 0.6%; `CC1(C(=O)NCCc2c[nH]c3ccccc23)C=CC2(CCCCC2)N1C(=O)c1ccccc1` (stereo not drawn): -1.9%; `O=S(N1CCCCCC1)C12CC3CC(CC(C3)C1)C2` (stereo not drawn): -6.4%. In the case of `CCN1CCN(c2ccc(S(=O)(=O)N3CCCCC3)cc2NC(=O)c2cccc(NC(C)=O)c2)CC1` it was 1.9%. Next, `O=[N+]([O-])/C=C/c1ccc2c(ccn2Cc2ccccc2)c1`: 73.1% (active); `Cc1ccc(S(=O)(=O)N2CC[C@H]3[C@@H](C2)C(=O)C[C@@H](c2ccccc2)N3S(=O)(=O)c2ccc(C)cc2)cc1`: -1.4%; `CCc1ccccc1N(CC(=O)N1CCN(c2ccccc2F)CC1)S(C)(=O)=O`: 1.2%.

Take `COc1cc(C(C)=O)ccc1OC(=O)CN1C(=O)c2ccccc2C1=O`: the inhibition was 1.2%. As to `CSCCC(NS(=O)(=O)c1ccc(C)cc1)C(=O)NCCc1c[nH]c2ccccc12` (stereo not drawn), the inhibition is -6%. Next, `CCc1cc2c(=O)n(-c3ccccc3)c(SCC(=O)O)nc2s1`: -2%; `CN(C)S(=O)(=O)c1ccc(Cl)c(NC(=O)COC(=O)CC(NC(N)=O)c2ccc(Cl)cc2)c1` (stereo not drawn): -0.2%; `OCC1OC(n2cnc3c(N4CCCC4)ncnc32)C(O)C1O` (stereo not drawn): -4.2%.

Turning to `Cc1ccc(N2C(=O)SC(N(CC(=O)O)c3ccc(C)cc3)C2=O)cc1` (stereo not drawn), the inhibition is 4%.

For `CC(C)c1ccc(S(=O)(=O)N2CCC3(CC2)OCCO3)cc1`, the inhibition is -0.4%. As to `C[C@H]1CN([C@@H](C)CO)C(=O)c2cc(C3=CCCCC3)cnc2O[C@@H]1CN(C)C(=O)Cc1ccccc1`, the inhibition was -0.7%. Next, `O=C(CSc1nc2cc3c(cc2c(=O)n1CCC1=CCCCC1)OCO3)NCc1ccco1`: 6.1%.

As for `Cc1ccc(S(=O)(=O)CCC(=O)OCC(=O)N(C)Cc2ccccc2)cc1`, the inhibition was 0.4%.

Take `C=CCOc1ccc(Cl)cc1CNCCCN1CCOCC1`: the inhibition is -3%. Next, `CC(=O)Nc1cc(-c2ccc(N3CCN(C)CC3)cc2)cn2c(-c3ccc(F)cc3)cnc12`: 89.5% (active). In the case of `O=C(CNc1ccccc1N1CCCC1=O)Nc1cc(Cl)ccc1-n1cncn1` it was -1%; in that of `COc1cc(SC#N)ccc1N=Cc1c(C)[nH]n(-c2ccc(C)cc2)c1=O`, -2%; in that of `CCCCn1c(N)c(N(CC(C)C)C(=O)c2cccc(S(=O)(=O)N3CCN(C(C)=O)CC3)c2)c(=O)[nH]c1=O`, 1.2%. In the case of `CCN(CC)C(=O)CC1(c2ccccc2OC)CCOC(C(C)C)C1` (stereo not drawn) it was 6.3%; in that of `O=C(CSc1cccc2cccnc12)N/N=C/c1cccnc1`, 48.3% (active); in that of `Cc1noc(C)c1C(=O)N(CC(=O)NC1CCCC1)Cc1ccccc1F`, -0.5%.

Regarding `CC1CCC(C(C)C)C(=O)/C1=C\c1ccc(NC(=O)CCC(=O)O)cc1` (stereo not drawn), the inhibition is 1%. Next, `Cc1ccc(/C=N/NC(=O)C2=NNC(c3ccccc3)(c3ccccc3)C2)c(O)c1`: 49.2% (active); `CC(C)c1nc2sc3c(c2c(=O)n1N)CC(C)(C)OC3`: 2.4%; `Cc1ccc(-c2noc(CCC(=O)Nc3ccccc3N3CCN(C)CC3)n2)cc1`: 6%. Next, `CCOn1c(=O)c(=O)n(O)c2ccccc21`: 3.7%; `CCCCCCCCCCOC(=O)Cn1c(COc2cccc(OC)c2)[n+](C)c2ccccc21`: 47.7% (active); `O=C(OC1CCCCC1=O)c1cccc(S(=O)(=O)NCc2ccccc2)c1` (stereo not drawn): 7.3%. Next, `O=C(NCCCc1ccccc1)c1cc(COc2c(F)cccc2F)on1`: 7.9%; `Oc1ccc2ccccc2c1N=Nc1nccs1`: 65.1% (active); `CC(NC(=O)Nc1cccc([N+](=O)[O-])c1)c1ccc2c(c1)OCO2` (stereo not drawn): 7.9%.

Consider `CCCCCOC(=O)c1ccc(N2C(=O)C3C4C=CC(C4)C3C2=O)cc1` (stereo not drawn), for which the inhibition was 4.9%. In the case of `Cc1cccc(C(=O)Nc2ccc(Oc3cnccn3)cc2)c1` it was 1.5%; in that of `CCCCCCCCCCOC(=O)C[N+](C)(C)CC1CCCCC1O` (stereo not drawn), 57.1% (active).
